Results taken from PubChem BioAssay AID1159580 (chemical genetic matrix, 2015).
Several values for one entry are separate records, joined by “and”; a condition that tells them apart may be missing. Equal values may be shown once. Hit rate of the full screen: of about 5,500 compounds, about 2,000 (36%) were called active. About 18% were inconclusive and are not listed. Cut-off read from the data, not from the text of the source: active = normalized growth mostly below about 0.91 (no sharp cut-off); inconclusive = no clear call, values can overlap the other calls; inactive = mostly above about 0.92. The list shows a part of the results.

Assay: chemical genetic growth profiling, strain panel (AID 1159580);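 note: tested at 20 µM; growth read once vehicle control cultures reached saturation at 30 °C; 1 = growth at the plate median or of vehicle wells; lower values mean less growth of the strain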
Details: growth OD

Measured: normalized growth

CN(C)CCCN1c2ccccc2Sc2ccccc21
inactive: S. cerevisiae deletion strains, locus YJR075W, strain HOC1, active compounds read low 0.995 and 1 | S. cerevisiae deletion strains, locus YKL009W, strain mrt4, active compounds read low 1.02 | S. cerevisiae deletion strains, locus YKL068W, active compounds read low 1.01 | S. cerevisiae deletion strains, locus YKL085W, strain MDH1 (second series), active compounds read low 1 | S. cerevisiae deletion strains, locus YKL085W, strain MDH1, active compounds read low 1 | S. cerevisiae deletion strains, locus YKL160W, strain elf1, active compounds read low 1.04 | S. cerevisiae deletion strains, locus YKL190W, strain CNB1, active compounds read low 1 | S. cerevisiae deletion strains, locus YKR001C, strain vps1, active compounds read low 1.02 | S. cerevisiae deletion strains, locus YKR026C, strain gcn3, active compounds read low 0.989 | S. cerevisiae deletion strains, locus YKR091W, strain srl3, active compounds read low 0.984 | S. cerevisiae deletion strains, locus YLL001W, strain dnm1, active compounds read low 0.978 | S. cerevisiae deletion strains, locus YLL026W, active compounds read low 0.98 | S. cerevisiae deletion strains, locus YLL041C, strain sdh2, active compounds read low 0.99 | S. cerevisiae deletion strains, locus YLR027C, strain aat2, active compounds read low 0.999 | S. cerevisiae deletion strains, locus YLR039C, strain RIC1, active compounds read low 1.19 | S. cerevisiae deletion strains, locus YLR058C, strain SHM2, active compounds read low 1 | S. cerevisiae deletion strains, locus YLR102C, strain apc9, active compounds read low 1.01 | S. cerevisiae deletion strains, locus YLR113W, strain HOG1, active compounds read low 1.01 | S. cerevisiae deletion strains, locus YLR221C, strain rsa3, active compounds read low 0.992 | S. cerevisiae deletion strains, locus YLR258W, strain gsy2, active compounds read low 0.983 | S. cerevisiae deletion strains, locus YLR262C, strain YPT6 (second series), active compounds read low 1.01 | S. cerevisiae deletion strains, locus YLR262C, strain YPT6, active compounds read low 1.23 | S. cerevisiae deletion strains, locus YLR268W, strain sec22, active compounds read low 1.01 | S. cerevisiae deletion strains, locus YLR320W, strain mms22, active compounds read low 0.996 | S. cerevisiae deletion strains, locus YLR330W, strain CHS5, active compounds read low 1.01 | S. cerevisiae deletion strains, locus YLR342W, strain FKS1 (second series), active compounds read low 0.99 | S. cerevisiae deletion strains, locus YLR342W, strain FKS1, active compounds read low 0.977 | S. cerevisiae deletion strains, locus YLR357W, strain rsc2, active compounds read low 0.989 | S. cerevisiae deletion strains, locus YLR370C, strain arc18, active compounds read low 1 | S. cerevisiae deletion strains, locus YLR371W, strain rom2, active compounds read low 1.01 | S. cerevisiae deletion strains, locus YLR384C, strain iki3, active compounds read low 0.997 | S. cerevisiae deletion strains, locus YLR418C, strain cdc73, active compounds read low 0.988 | S. cerevisiae deletion strains, locus YML016C, strain PPZ1, active compounds read low 1.01 | S. cerevisiae deletion strains, locus YML032C, strain rad52, active compounds read low 1.01 | S. cerevisiae deletion strains, locus YML120C, strain ndi1, active compounds read low 0.99 | S. cerevisiae deletion strains, locus YML124C, strain tub3, active compounds read low 1.01 | S. cerevisiae deletion strains, locus YMR058W, strain fet3, active compounds read low 0.982 | S. cerevisiae deletion strains, locus YMR078C, strain ctf18, active compounds read low 1.01 | S. cerevisiae deletion strains, locus YMR125W, strain sto1, active compounds read low 0.947 | S. cerevisiae deletion strains, locus YMR129W, active compounds read low 1 | S. cerevisiae deletion strains, locus YMR205C, strain PFK2, active compounds read low 1 | S. cerevisiae deletion strains, locus YMR223W, strain ubp8, active compounds read low 0.999 | S. cerevisiae deletion strains, locus YMR231W, strain pep5, active compounds read low 0.986 | S. cerevisiae deletion strains, locus YMR263W, strain SAP30, active compounds read low 0.999 and 0.981 | S. cerevisiae deletion strains, locus YMR307W, strain GAS1, active compounds read low 1.03 and 1.02 | S. cerevisiae deletion strains, locus YNL067W, strain RPL9B, active compounds read low 0.988 | S. cerevisiae deletion strains, locus YNL071W, strain lat1, active compounds read low 0.996 | S. cerevisiae deletion strains, locus YNL128W, strain TEP1, active compounds read low 1.01 and 0.994 | S. cerevisiae deletion strains, locus YNL153C, strain GIM3, active compounds read low 1.09 | S. cerevisiae deletion strains, locus YNL175C, strain NOP13, active compounds read low 0.983 | S. cerevisiae deletion strains, locus YNL183C, strain NPR1, active compounds read low 0.965 | S. cerevisiae deletion strains, locus YNL209W, strain ssb2, active compounds read low 0.971 | S. cerevisiae deletion strains, locus YNL224C, strain SQS1, active compounds read low 1.01 | S. cerevisiae deletion strains, locus YNL233W, strain BNI4, active compounds read low 1.01 | S. cerevisiae deletion strains, locus YNL248C, strain rpa49, active compounds read low 0.976 | S. cerevisiae deletion strains, locus YNL250W, strain rad50, active compounds read low 1.01 | S. cerevisiae deletion strains, locus YNL271C, strain bni1, active compounds read low 1.01 | S. cerevisiae deletion strains, locus YNL298W, strain CLA4, active compounds read low 1 | S. cerevisiae deletion strains, locus YNL307C, strain MCK1, active compounds read low 1.02 | S. cerevisiae deletion strains, locus YNL322C, strain KRE1 (second series), active compounds read low 1.01 | S. cerevisiae deletion strains, locus YNL322C, strain KRE1, active compounds read low 1 and 0.958 | S. cerevisiae deletion strains, locus YNR049C, strain mso1, active compounds read low 0.996 | S. cerevisiae deletion strains, locus YNR052C, strain pop2, active compounds read low 1.01 | S. cerevisiae deletion strains, locus YOL006C, strain TOP1, active compounds read low 0.983 | S. cerevisiae deletion strains, locus YOL012C, strain htz1 0.964 | S. cerevisiae deletion strains, locus YOL147C, strain pex11, active compounds read low 1.01 | S. cerevisiae deletion strains, locus YOR001W, strain rrp6, active compounds read low 0.96 | S. cerevisiae deletion strains, locus YOR061W, strain CKA2, active compounds read low 1.01 | S. cerevisiae deletion strains, locus YOR069W, strain VPS5, active compounds read low 0.995 | S. cerevisiae deletion strains, locus YOR070C, strain gyp1, active compounds read low 0.986 | S. cerevisiae deletion strains, locus YOR080W, strain dia2, active compounds read low 1.01 | S. cerevisiae deletion strains, locus YOR083W, strain WHI5 (second series), active compounds read low 0.98 | S. cerevisiae deletion strains, locus YOR083W, strain WHI5, active compounds read low 0.971 | S. cerevisiae deletion strains, locus YOR106W, strain vam3, active compounds read low 0.968 | S. cerevisiae deletion strains, locus YOR136W, strain idh2, active compounds read low 1.02 | S. cerevisiae deletion strains, locus YOR144C, strain elg1, active compounds read low 1.01 | S. cerevisiae deletion strains, locus YOR184W, strain ser1, active compounds read low 1.08 | S. cerevisiae deletion strains, locus YOR231W, strain MKK1, active compounds read low 0.986 | S. cerevisiae deletion strains, locus YOR265W, strain rbl2, active compounds read low 1 | S. cerevisiae deletion strains, locus YOR270C, strain vph1, active compounds read low 0.898 | S. cerevisiae deletion strains, locus YOR290C, strain snf2, active compounds read low 1.01 | S. cerevisiae deletion strains, locus YOR316C, strain cot1, active compounds read low 1.02 | S. cerevisiae deletion strains, locus YPL051W, strain arl3, active compounds read low 1 | S. cerevisiae deletion strains, locus YPL055C, strain LGE1, active compounds read low 1.01 | S. cerevisiae deletion strains, locus YPL078C, strain atp4, active compounds read low 1.01 | S. cerevisiae deletion strains, locus YPL106C, strain sse1, active compounds read low 0.999 | S. cerevisiae deletion strains, locus YPL240C, strain hsp82, active compounds read low 0.985 | S. cerevisiae deletion strains, locus YPL241C, strain CIN2, active compounds read low 0.999 | S. cerevisiae deletion strains, locus YPL256C, strain CLN2, active compounds read low 1.01 | S. cerevisiae deletion strains, locus YPR119W, strain clb2, active compounds read low 1 | S. cerevisiae deletion strains, locus YPR141C, strain kar3, active compounds read low 1.01 | S. cerevisiae deletion strains, locus YPR163C, strain tif3, active compounds read low 1.01 | S. cerevisiae deletion strains, locus YPR167C, strain met16, active compounds read low 1.01 | S. cerevisiae deletion strains, strain wtn01, active compounds read low 1.02 | S. cerevisiae strains, strain wild type, active compounds read low 0.992
